Compounds without any hit were thinned out: in the full panel of roughly 83,000, 20% have a hit.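 Compound tested at a single concentration for 48 hours in 96-well plates; a percent growth value below 10 was scored as active.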 Unmarked numbers belong to inactive results. Active and inactive are the calls of the source.

The first experiment has as its system OVCAR-8 ovarian. Kind of experiment: NCI-60 one-dose screen, 48 h (100 = growth as untreated, 0 = no growth, -100 = all killed). Conditions: 10 µM unless noted.
As to `Nc1nc(SCc2cccnc2)c2ncn(C3OC(CO)C(O)C3O)c2n1` (stereo not given), the growth is 97.1%.

Take `COc1ccc(C2=NN(C=O)C(c3cccc(Nc4ccnc5cc(Cl)ccc45)c3)C2)cc1` (stereo not given): the growth is 17%.

Regarding `O=CN1N=C(c2ccc(Nc3ccnc4cc(Cl)ccc34)cc2)CC1c1ccc(Cl)cc1` (stereo not given), the growth was 33.1%.

On to `Cc1sc2nc(N3CCCCC3)[nH]c(=O)c2c1C`, for which the growth was 96.5%.

As for `Cc1ccc(N/N=C(/C(=O)c2ccc(Cl)cc2)c2nc(C)cc(=O)[nH]2)cc1`, the growth was 101%.

Another experiment relates to OVCAR-5 ovarian. The experiment is described as above. The following applies: 10 µM unless noted.
With `CCCc1n(Cc2ccc3ccccc3c2)cc[n+]1Cc1ccc2ccccc2c1`, the growth was 9.11% (active).

Turning to `CC(=O)OCC(=O)[C@@]1(O)CC[C@H]2[C@@H]3CCC4=CC(=O)CC[C@]4(C)[C@@]3(F)[C@@H](O)C[C@@]21C`, the growth was 80.2%.

`COC(=O)[C@H](Cc1cnc[nH]1)NC(=O)[C@@H](NC(=O)Nc1cc(C(F)(F)F)cc(C(F)(F)F)c1)C(C)C`: the growth is -82.7% [100 µM] (active).

As for `COc1ccccc1-n1c(-c2ccc(O)cc2C)cn2c3c(=O)[nH]c(=O)n(C)c3nc12`, the growth was 86.9%.

On to `Nc1nc(Nc2ccccc2SSc2ccccc2Nc2nc(N)nc(-c3cccc(Cl)c3)n2)nc(-c2cccc(Cl)c2)n1`, for which the growth was 97.5%.

Turning to `COc1ccc2c(c1)C(=Nc1cc(OC)c(OC)c(OC)c1)C(=O)N2`, the growth was 99.5%.

Take `CC1C(=O)NC2=Nc3ccccc3C(=O)NN21` (stereo not given): the growth was 96.5%.

`CC1c2ccccc2-c2ccccc2N1C` (stereo not given): the growth is 101%.

In the case of `CCC(C)C1NC(=O)C(CCNCS(=O)(=O)O)NC(=O)C(NC(=O)C(CCNCS(=O)(=O)O)NC(=O)C(NC(=O)C(CCNCS(=O)(=O)O)NC(=O)CCCCC(C)C)C(C)O)CCNC(=O)C(C(C)O)NC(=O)C(CCNCS(=O)(=O)O)NC(=O)C(CCNCS(=O)(=O)O)NC(=O)C(C(C)CC)NC1=O` (stereo not given), the growth is 73.1%.

As to `O=C(N/N=C/c1ccc(Cl)cc1Cl)c1ccccc1Nc1cccc(C(F)(F)F)c1`, the growth is 85.6%.

On to `COc1cnc2c(c1)C(=O)c1c-2n(CCCN2CCNCC2)c(=O)c2cc(F)ccc12`, for which the growth was -0.468% (active).

Regarding `O=C(/C=C/c1cccc(Nc2ccnc3cc(Cl)ccc23)c1)c1ccc(Cl)cc1`, the growth is 60.4%.

For `Nc1c(C(=O)Nc2cccc(Cl)c2)sc2nc3c(cc12)C(O)CCC3` (stereo not given), the growth is 51.2%.

On to `Nc1nc(Nc2ccccc2SSc2ccccc2Nc2nc(N)nc(C(Cl)(Cl)Cl)n2)nc(C(Cl)(Cl)Cl)n1`, for which the growth is 82%.

Regarding `Cc1ccc(/C=C(/C#N)n2nnc3ncccc32)cc1`, the growth is -20.3% (active).

For the molecule `O=C1C=CC(=O)N1c1ccccn1`, the growth is 97.9%.

Consider `c1ccc(COc2ccc(Nc3ncnc4c3cnn4-c3ccccc3)cc2)cc1`, for which the growth was 98.9%.

With `CN1C(=O)C(C2=NN(C=O)C(c3ccc(F)cc3)C2)C(=O)N(C)C1=O` (stereo not given), the growth was 97.1%.

On to `COc1ccc(C(=O)/C=C/c2cccc(Nc3ccnc4cc(Cl)ccc34)c2)cc1`, for which the growth was 39.3%.

`Cc1n(Cc2ccc3ccccc3c2)cc[n+]1Cc1ccc2ccccc2c1`: the growth is 20.6%.

Take `O=C(/C=C/c1ccc(C(F)(F)F)cc1)c1ccc(Nc2nc(NCCO)nc(NCCO)n2)cc1`: the growth is 64.3%.

For `O[N+]1=CC=CCC1=S.On1ccccc1=S.[Zn]`, the growth was -83.1% (active).

Regarding `Cn1c(=O)c2[nH]c(=S)n(Cc3ccccc3)c2n(C)c1=O`, the growth was 105%.

As to `COc1cc(/C=C/C(=O)c2c(C)n([O-])c3ccc(Cl)cc3[n+]2=O)cc(OC)c1OC`, the growth is 98.2%.

`COc1ccc(Oc2ccccc2NC(=O)CNC(=O)c2cccc3ccccc23)cc1`: the growth was 40.9% [5 µM].

For `CN[C@@H]1C(OC2[C@H](O[C@H]3[C@H](O)[C@@H](O)[C@H](N=C(N)N)[C@@H](O)[C@@H]3N=C(N)N)OC(C)[C@]2(O)CO)OC(CO)C(O)C1O` (stereo not given in full), the growth is 102%.

As for `CNc1nc(NC2CCCC2)nc(Sc2ccc(OC)cc2)n1`, the growth is 59.5% [100 µM].

With `COc1ccc(OC)c(CCn2cncc2-c2c[nH]c3cc(Br)ccc23)c1`, the growth was 79.5%.

Regarding `COc1cnc2c(c1)C(=O)c1c-2n(CCCN2CCCC2)c(=O)c2cc(F)ccc12`, the growth was 5.78% (active).

As to `COc1cc(C2=NN(C=O)C(c3cccc(Nc4ccnc5cc(Cl)ccc45)c3)C2)cc(OC)c1OC` (stereo not given), the growth was 94.2%.
